Composite z-score and z-score data for 6 compounds are collected here from PubChem BioAssay.

SMILES strings stand for the structures. The source made the active and inactive calls. Unless noted, the rule behind the calls is not given here.

Test [1] relates to Wnt5a (protein binding on small-molecule microarray). The test is described as follows: small molecules binding Wnt5a protein – biophysical, small-molecule microarray, 635/667 nm fluorescence, primary screen (AID 1142).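 Note: fluorescence read at 667 nm with signal to noise per printed feature.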 The conditions noted are these: 635 nm fluorescence, higher = more signal.
Test [2] in a line: ATP-based viability of Huh7 replicon cells – cell-based, CellTiter-Glo luminescence, basal, 48 h, cytotoxicity control for HCV replication inhibitor project, primary screen (AID 1143).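 Note: Huh7 hepatoma cells carrying a hepatitis C replication reporter with no stimulus; test concentration not given here.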 The conditions noted are these: higher = more signal, called active from +8 up or from −8 down. On the technique in general: In antiviral work, replicon cells carry a viral genome segment that copies itself.

Test [3] can be described thus: Pseudomonas biofilm growth suppression – PAO1 strain, BacTiter-Glo luminescence, LB-PBS, primary screen (AID 1144). The conditions noted are these: P. aeruginosa PAO1 biofilm, 12 h, higher = more signal.
Test [4] can be described thus: basal CRE-LacZ reporter activity in PC12 – cell-based, unstimulated, primary screen (AID 1145). The conditions noted are these: no forskolin, luminescence, 4.5 h, higher = more signal, called active from +8 up or from −8 down.
Test [5] in a line: forskolin-driven CRE-LacZ activity in PC12 – cell-based, CRE-LacZ reporter, forskolin-stimulated, primary screen (AID 1146).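 Note: PC12 cells with 6xCRE LacZ reporter stimulated by forskolin 10 µM; beta-galactosidase reporter signal reflecting CREB driven transcription.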 The conditions noted are these: luminescence, 4.5 h, higher = more signal, called active from +8 up or from −8 down.
In test [6] the target is Streptavidin (Streptomyces avidinii) (UniProt P22629). The test is described as follows: compounds binding control protein streptavidin – biophysical, small-molecule microarray, 635/667 nm fluorescence, artefact control for SMM compound annotation, primary screen (AID 1147).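 Note: signal reflects streptavidin binding to arrayed compounds as a control protein.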 The settings on record: higher = more signal.
Streptavidin (Streptomyces avidinii), sequence (P22629 whole entry, looked up): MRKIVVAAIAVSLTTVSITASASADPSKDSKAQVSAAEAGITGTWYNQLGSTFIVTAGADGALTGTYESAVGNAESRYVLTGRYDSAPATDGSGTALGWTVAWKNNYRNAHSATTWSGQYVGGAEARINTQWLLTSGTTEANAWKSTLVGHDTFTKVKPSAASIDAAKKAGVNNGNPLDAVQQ
Test [7] can be described thus: probe aInhba binding on compound microarray – biochemical, small-molecule microarray, 635/667 nm fluorescence, primary screen (AID 1148).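 Note: score merges 667nm spot fluorescence with signal-to-noise for antibody binding to printed compounds.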 The conditions noted are these: higher = more signal.
Test [8] has as its target Torsin-1A (Homo sapiens) (UniProt O14656). The test is described as follows: TOR1A wild-type binding on microarray – cell lysate, small-molecule microarray, lysate, 635/667 nm, primary screen (AID 1149). The settings on record: COS7 hTOR1A-WT lysate, 635 nm fluorescence, higher = more signal.
Test [9] shares this target. The test is described as follows: torsin A mutant lysate binding on microarrays – cell lysate, small-molecule microarray, COS7 lysate, 635/667 nm fluorescence, primary screen (AID 1150).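 Note: score pools 667 nm emission and signal to noise measuring lysate protein binding.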 The conditions noted are these: COS7 hTOR1A mutant lysate, 635 nm fluorescence, higher = more signal.
In test [10] the test system is Sonic hedgehog protein (Shh). The test is described as follows: Sonic hedgehog microarray binding compounds – biochemical, small-molecule microarray, 635/667 nm fluorescence, primary screen (AID 1151).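 Note: Shh protein binding to compounds spotted on small-molecule microarray slides; score combines spot fluorescence intensity with signal-to-noise across triplicate slides.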 The conditions noted are these: 635 nm fluorescence, higher = more signal.
Test [11] can be described thus: optical density shifts of acrAB sulA E. coli – strain DRC41, OD650, 48 h, E. coli filamentation inducer project, primary screen (AID 1152).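 Note: E. coli MC1000 strain DRC41 lacking acrAB efflux pump and sulA.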 The conditions noted are these: higher = more signal, called active from +8 up or from −8 down.
Test [12] is described as follows: probe aLefty1 binding on compound microarray – biochemical, small-molecule microarray, 635/667 nm fluorescence, primary screen (AID 1153).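 Note: score merges spot fluorescence with signal-to-noise ratio from the scanned slide images.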 The conditions noted are these: higher = more signal.
A short description of test [13]: plasmodial surface anion channel blockers, osmotic lysis – cell-based, P. falciparum Indochina, OD700, 1 h, primary screen (AID 1154). The conditions noted are these: P. falciparum Indochina infected RBC osmotic lysis, higher = more signal, called active from +8 up or from −8 down.
A short description of test [14]: plasmodial surface anion channel blockers, osmotic lysis – cell-based, P. falciparum Indochina, OD700, 2 h, primary screen (AID 1155).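 Note: lysis reports solute entry through the parasite surface anion channel PSAC.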 The conditions noted are these: P. falciparum Indochina infected erythrocytes, higher = more signal, called active from +8 up or from −8 down.
Test [15] can be described thus: changes in parasitized red cell lysis, either direction – P. falciparum Indochina, OD700, 3 h, PSAC antagonist project, primary screen (AID 1156). The settings on record: P. falciparum-infected erythrocytes, osmotic lysis, higher = more signal, called active from +8 up or from −8 down.
Test [16] in a line: plasmodial surface anion channel blockers, osmotic lysis – cell-based, P. falciparum Indochina, OD700, 18 h, primary screen (AID 1157). The conditions noted are these: P. falciparum Indochina infected erythrocytes, osmotic lysis OD700, 18 h; higher = more signal, called active from +8 up or from −8 down.
Test [17] is described as follows: S6 kinase pathway phospho-S6 level changes – cell-based, A549, cytoblot, luminescence, serum-stimulated, primary screen (AID 1158).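 Note: serum-stimulated A549 lung adenocarcinoma cells; signal is phosphorylated S6 detected by cytoblot immunostaining with HRP secondary.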 The settings on record: 5 h, higher = more signal.
In test [18] the target is NADPH oxidase 2 (Homo sapiens) (UniProt P04839). The test is described as follows: compounds shifting NOX2 Amplex Red fluorescence – cell-based, HEK293-NOX2, PMA-stimulated, NOX inhibitor project, primary screen (AID 1159). Note: test concentration not given here. The conditions noted are these: 45 min, higher = more signal, called active from +8 up or from −8 down.
NADPH oxidase 2 (Homo sapiens), sequence (P04839 whole entry, looked up): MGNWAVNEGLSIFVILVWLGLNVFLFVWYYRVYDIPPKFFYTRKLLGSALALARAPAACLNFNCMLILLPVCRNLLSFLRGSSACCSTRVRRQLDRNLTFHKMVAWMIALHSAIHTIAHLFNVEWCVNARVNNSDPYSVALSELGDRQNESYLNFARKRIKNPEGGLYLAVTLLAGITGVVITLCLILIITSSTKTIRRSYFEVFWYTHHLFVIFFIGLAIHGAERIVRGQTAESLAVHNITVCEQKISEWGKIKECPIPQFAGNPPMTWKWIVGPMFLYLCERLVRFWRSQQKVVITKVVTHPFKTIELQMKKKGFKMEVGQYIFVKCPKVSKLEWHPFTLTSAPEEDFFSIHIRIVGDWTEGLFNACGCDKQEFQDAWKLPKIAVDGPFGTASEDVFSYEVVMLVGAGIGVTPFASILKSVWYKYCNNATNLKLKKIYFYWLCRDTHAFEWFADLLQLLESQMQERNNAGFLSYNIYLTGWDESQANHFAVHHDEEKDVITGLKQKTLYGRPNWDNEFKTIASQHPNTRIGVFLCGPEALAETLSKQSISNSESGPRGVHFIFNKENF
Test [19] addresses NADPH oxidase 4 (Homo sapiens) (UniProt Q9NPH5). The test is described as follows: compounds shifting NOX4 Amplex Red fluorescence – cell-based, HEK293-NOX4, tetracycline-induced, NOX inhibitor project, primary screen (AID 1160). The conditions noted are these: HEK293-NOX4, Amplex Red H2O2 fluorescence, 45 min; higher = more signal, called active from +8 up or from −8 down.
In test [20] the target is NADPH oxidase 5 (Homo sapiens) (UniProt Q96PH1). The test is described as follows: compounds shifting NOX5 Amplex Red fluorescence – cell-based, HEK293-NOX5, NOX inhibitor project, primary screen (AID 1161). The settings on record: HEK293-NOX5, ionomycin, 45 min, higher = more signal.
NADPH oxidase 5 (Homo sapiens), sequence (Q96PH1 whole entry, looked up): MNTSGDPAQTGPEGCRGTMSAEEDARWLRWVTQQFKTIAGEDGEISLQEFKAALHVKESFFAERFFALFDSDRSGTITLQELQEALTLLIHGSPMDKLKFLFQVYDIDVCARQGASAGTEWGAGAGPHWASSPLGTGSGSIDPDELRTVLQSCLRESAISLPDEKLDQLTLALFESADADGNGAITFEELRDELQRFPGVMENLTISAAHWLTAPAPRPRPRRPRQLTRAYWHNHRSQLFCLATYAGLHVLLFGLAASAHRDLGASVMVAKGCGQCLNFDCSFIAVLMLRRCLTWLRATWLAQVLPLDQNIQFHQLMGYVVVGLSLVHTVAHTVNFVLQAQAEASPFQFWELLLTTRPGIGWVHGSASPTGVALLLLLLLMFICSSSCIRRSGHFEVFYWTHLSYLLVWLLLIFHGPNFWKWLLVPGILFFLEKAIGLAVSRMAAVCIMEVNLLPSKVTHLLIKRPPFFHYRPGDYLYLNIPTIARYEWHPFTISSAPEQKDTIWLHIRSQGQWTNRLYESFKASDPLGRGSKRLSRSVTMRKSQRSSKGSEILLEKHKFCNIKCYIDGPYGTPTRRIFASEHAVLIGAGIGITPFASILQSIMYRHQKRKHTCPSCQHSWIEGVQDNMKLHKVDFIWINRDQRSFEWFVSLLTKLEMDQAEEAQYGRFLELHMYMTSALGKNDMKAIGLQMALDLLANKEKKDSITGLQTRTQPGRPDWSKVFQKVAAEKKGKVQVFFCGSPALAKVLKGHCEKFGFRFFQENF

Torsin-1A (Homo sapiens), sequence (O14656 whole entry, looked up): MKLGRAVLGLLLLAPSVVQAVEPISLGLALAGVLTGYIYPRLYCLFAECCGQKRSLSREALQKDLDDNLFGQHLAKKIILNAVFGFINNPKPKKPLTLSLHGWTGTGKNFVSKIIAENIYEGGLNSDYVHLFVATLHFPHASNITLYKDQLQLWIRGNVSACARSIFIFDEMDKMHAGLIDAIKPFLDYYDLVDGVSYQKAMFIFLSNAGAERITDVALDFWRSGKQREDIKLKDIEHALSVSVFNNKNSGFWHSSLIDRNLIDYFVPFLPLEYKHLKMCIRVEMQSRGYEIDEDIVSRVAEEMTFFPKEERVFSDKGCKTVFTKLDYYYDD
NADPH oxidase 4 (Homo sapiens), sequence (Q9NPH5 whole entry, looked up): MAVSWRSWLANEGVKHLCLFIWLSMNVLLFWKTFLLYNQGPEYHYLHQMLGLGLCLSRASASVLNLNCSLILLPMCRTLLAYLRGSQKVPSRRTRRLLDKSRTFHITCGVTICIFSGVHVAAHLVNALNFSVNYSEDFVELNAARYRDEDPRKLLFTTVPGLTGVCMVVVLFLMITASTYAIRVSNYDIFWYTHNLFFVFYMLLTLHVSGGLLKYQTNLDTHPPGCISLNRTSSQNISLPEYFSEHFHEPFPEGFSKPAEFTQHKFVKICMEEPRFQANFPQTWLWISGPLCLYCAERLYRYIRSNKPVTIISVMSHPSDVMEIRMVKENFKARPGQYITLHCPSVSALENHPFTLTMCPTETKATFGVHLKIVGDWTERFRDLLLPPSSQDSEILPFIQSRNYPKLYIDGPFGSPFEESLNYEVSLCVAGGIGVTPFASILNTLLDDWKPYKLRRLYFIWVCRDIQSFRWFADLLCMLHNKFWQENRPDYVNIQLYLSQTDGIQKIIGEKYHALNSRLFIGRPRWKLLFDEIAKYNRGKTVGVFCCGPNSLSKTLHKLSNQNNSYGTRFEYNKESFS

For the compound `CC(CCC(=O)OC[C@H]1O[C@H](C#Cc2ccccc2)C=C[C@@H]1Oc1ccc(C)cc1)=NO[C@H](C)c1cn([C@@H]2COC[C@H]2O)nn1`, the composite z-score in test [1] was -0.0352; in test [6], 0.197; in test [7], -0.101; in the test with Torsin-1A (Homo sapiens) [8] it was 0.587; with Torsin-1A (Homo sapiens) [9], 0.326; in test [10], 0.39. In addition, the composite z-score in [12] is -0.191. Further, the z-score in [2] is -0.783 (inactive); in test [3], -0.763 (inactive); in test [4] it was 3.17 (inactive); in [5], -0.0087 (inactive); in [11], -0.6 (inactive); in test [13] it was 26.8 (active). Also, the z-score in test [14] was 3.78 (inactive); in test [15] it was 1.38 (inactive); in test [16] it was -0.643 (inactive); in [17], 1.2; in [18], -2.39 (inactive); in [19], -0.358 (inactive). The z-score in test [20] is -3.36.
On to `CCN1C(=O)[C@H]2[C@H]3[C@H](O)[C@H](O)CC(=NOCC[C@@H]4C=C[C@H](OC(C)=O)[C@@H](COC(C)=O)O4)[C@@H]3CC[C@H]2C1=O`, for which the composite z-score is 0.0885 in test [1]; -0.0034 in test [6]; -0.109 in test [7]; 0.014 with Torsin-1A (Homo sapiens) [8]; 0.296 with Torsin-1A (Homo sapiens) [9]; 0.55 in [10]. In addition, in test [12], the composite z-score was -0.125. Further, the z-score is -0.0735 (inactive) in test [2]; 0.857 (inactive) in test [3]; 0.0757 (inactive) in test [4]; 0.313 (inactive) in test [5]; -0.405 (inactive) in test [11]; 0.422 (inactive) in [13]. In addition, the z-score in [14] is 0.329 (inactive); in [15], -0.376 (inactive); in test [16], 0.44 (inactive); in test [17] it was -0.401; in test [18], 0.0899 (inactive); in [19], -0.0656 (inactive). Besides, the z-score in test [20] came to 0.859.
With `COc1ccc(O[C@H]2C=C[C@@H](c3ccccc3)O[C@@H]2COC(=O)NCc2cccc3ccccc23)cc1`, the composite z-score in test [1] is -0.092; in test [6] it was 0.493; in test [7], -0.218; with Torsin-1A (Homo sapiens) [8], 0.0485; with Torsin-1A (Homo sapiens) [9] it was 0.225; in [10] it was 0.401. This compound also registered a composite z-score in test [12] of -0.0046. In addition, the z-score in [2] is -1.55 (inactive); in test [3] it was 0.928 (inactive); in test [4], 0.745 (inactive); in test [5] it was 1.56 (inactive); in test [11] it was -0.286 (inactive); in test [13], 2.71 (inactive). The z-score in test [14] is 0.896 (inactive); in test [15], -0.119 (inactive); in test [16], 0.515 (inactive); in test [17], -0.553; in [18], 0.5 (inactive); in test [19], -0.0581 (inactive). Also, in [20], the z-score is -0.406.
As for `CC(C)=CCCC(C)=CCON=C1[C@H]2CCn3c(=O)n(-c4ccccc4)c(=O)n3[C@H]2[C@H](O)[C@@H]2O[C@H]12`, the composite z-score in [1] is 0.0694; in test [6] it was 1.07; in test [7], 0.0319; with Torsin-1A (Homo sapiens) [8] it was 1.02; with Torsin-1A (Homo sapiens) [9] it was 0.413; in [10], 1.38. The same compound had a composite z-score in test [12] of 0.688. Moreover, the z-score in [2] is -1.7 (inactive); in [3] it was -0.044 (inactive); in test [4], -0.473 (inactive); in test [5], -0.271 (inactive); in test [11], -0.484 (inactive); in test [13], 4.93 (inactive). For the same compound, the z-score in [14] is 0.635 (inactive); in test [15] it was 2.07 (inactive); in test [16], 0.695 (inactive); in test [17] it was 0.897; in [18], 0.856 (inactive); in [19], 0.577 (inactive). In test [20], the z-score is -0.799.
`CC(C)=CCCC(C)=CCON=C1C[C@@H](O)[C@@H](O)[C@@H]2[C@@H]3C(=O)N(c4cccc(Oc5ccccc5)c4)C(=O)[C@@H]3CC[C@H]12`: the composite z-score was -0.022 in test [1]; -0.11 in [6]; -0.128 in test [7]; 0.575 in the test with Torsin-1A (Homo sapiens) [8]; 0.704 with Torsin-1A (Homo sapiens) [9]; 1.51 in test [10]. Further, in test [12], the composite z-score was determined as 0.0363. Besides, the z-score in test [2] is -1.47 (inactive); in [3], 1.73 (inactive); in [4] it was -0.205 (inactive); in [5], -0.158 (inactive); in [11], 0.349 (inactive); in test [13] it was 2.26 (inactive). Also, the z-score is 1.25 (inactive) in test [14]; 0.17 (inactive) in test [15]; 0.722 (inactive) in [16]; 0.34 in test [17]; -1.35 (inactive) in test [18]; 0.0399 (inactive) in test [19]. Besides, in test [20], the z-score was -0.583.
Regarding `COC(=O)[C@H](Cc1ccccc1)NC(=O)[C@@H](C)CO`, the composite z-score in [1] turned out to be 0.276; in [6], 0.311; in test [7] it was 0.284; with Torsin-1A (Homo sapiens) [8], 0.0847; with Torsin-1A (Homo sapiens) [9] it was 0.0866; in test [10] it was 0.643. Also, the composite z-score in test [12] is 0.174. The z-score in test [2] was -2.36 (inactive); in [3], -1.61 (inactive); in test [4] it was -0.0684 (inactive); in [5], 0.563 (inactive); in test [11] it was -0.388 (inactive); in test [13] it was 0.0772 (inactive). Moreover, the z-score in [14] is -0.824 (inactive); in test [15], 0.811 (inactive); in test [16], -1.87 (inactive); in test [17], 1.92; in test [18] it was 0.966 (inactive); in test [19], 0.185 (inactive). Also, the z-score in test [20] is -2.94.
